# Test results: PubChem BioAssay AID1220 (Sanford-Burnham Center for Chemical Genomics, 2008)
# About 1,300 (0.68%) of roughly 190,000 compounds were called active. The entries come from a sample that favours actives as a whole. Values without a mark were called inactive. Cut-off read from the data, not from the text of the source: active = inhibition above about 50%; inactive = the rest.
# Molecular target: Mannose-6-phosphate isomerase (Homo sapiens) (UniProt P34949)
# Assay: MPI inhibition at elevated mannose 6-phosphate – biochemical, fluorescence intensity, high mannose 6-phosphate, primary screen (AID 1220)
# Details: recombinant PMI enzyme, coupled fluorescence intensity; at 20 µM; hits give high values
# Sequence of Mannose-6-phosphate isomerase (Homo sapiens) (P34949 whole entry, looked up): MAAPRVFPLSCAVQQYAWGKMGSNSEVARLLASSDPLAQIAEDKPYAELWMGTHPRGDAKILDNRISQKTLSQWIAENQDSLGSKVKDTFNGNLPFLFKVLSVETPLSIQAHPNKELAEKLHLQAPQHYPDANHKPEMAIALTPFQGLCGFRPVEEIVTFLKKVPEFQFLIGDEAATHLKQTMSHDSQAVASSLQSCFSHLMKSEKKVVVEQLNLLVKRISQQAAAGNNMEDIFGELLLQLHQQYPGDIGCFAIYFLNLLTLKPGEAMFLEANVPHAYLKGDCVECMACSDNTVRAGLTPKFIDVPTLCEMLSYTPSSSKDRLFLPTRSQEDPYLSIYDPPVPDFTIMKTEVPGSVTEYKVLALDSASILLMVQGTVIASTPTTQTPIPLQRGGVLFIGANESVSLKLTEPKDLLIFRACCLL
row,SMILES,inhibition
1,CNCc1ccccc1Sc1cccc(O)c1,-1.7%
2,NC(=O)c1cccc(S(=O)(=O)N2CC(c3ccccc3)CC2=O)c1 (stereo not drawn),5.1%
3,COc1ccc2nc(C(C)O)[nH]c2c1 (stereo not drawn),13.3%
4,COc1cc(C2Nc3ccc4ncccc4c3C3=C2C(=O)CCC3)cc(OC)c1OC (stereo not drawn),52.8% (active)
5,CCCC(=O)NC(c1ccccc1Cl)c1c(O)ccc2ccccc12 (stereo not drawn),13.4%
6,COC(=O)c1ccccc1OCCOc1ccccc1C(=O)OC,2.8%
7,COc1ccc(/C(=C\Nc2ccc(C)c(C)c2)C(C)=O)cc1OC,56.5% (active)
8,O=c1c2ccccc2sn1-c1ccccc1,62.8% (active)
9,CC1(C)Cc2c(sc3nc(-c4cc5ccccc5o4)n(N)c(=O)c23)CO1,7%
10,O=S(=O)(Nc1ccc(N2CCOCC2)cc1)c1ccc(Cl)s1,-4.9%
11,COCC(C)NC(C(=O)Nc1ccc(C)c(Cl)c1)c1ccccc1 (stereo not drawn),1.8%
12,COc1cccc(/C=N/NC(=O)C(=O)N/N=C/c2cccc(OC)c2O)c1O,-27.8%
13,Cc1ccccc1Nc1ncccc1C(=O)N1CCOCC1,-9.3%
14,O=C(CCN1CCOCC1)c1ccccc1,-3.1%
15,COc1cc(C(Nc2ccccn2)c2ccc3ccc(C)nc3c2O)cc(OC)c1O (stereo not drawn),62.2% (active)
16,CCOC(=O)c1ccc(NC2OC(=O)c3ccccc32)cc1 (stereo not drawn),-0.5%
17,C(=N\Nc1ccccn1)/c1ccc(N2CCOCC2)cc1,23.5%
18,CCOC(=O)c1nn(-c2ccc(C)c(C)c2)c(=O)c2c(N)scc12,54.4% (active)
19,CN1CCN(C(=O)C2=C[C@@H](c3ccc(C(F)(F)F)cc3)C[C@@H](OCCCCO)O2)CC1,1.4%
20,O=C1C=C(N(CCO)Cc2ccccc2)c2ccccc2C1=O,64.6% (active)
21,Clc1cc(Cl)cc(C2=NCCC(c3ccccc3)O2)c1 (stereo not drawn),15.6%
22,O=C(CN1C(=O)C2C3CCC(C3)C2C1=O)NCc1ccco1 (stereo not drawn),6.5%
23,NC(=O)c1c(NC(=O)c2cc3ccccc3o2)sc2c1CCC2,2.2%

row,SMILES,inhibition
1,COc1ccccc1C(=O)Nc1ccccc1SC,10.6%
2,Clc1ccc(OCCSc2ncccn2)cc1,11.9%
3,COc1ccc(OC)c(NC(=S)N2CCC(C(O)(c3ccccc3)c3ccccc3)CC2)c1,17.9%
4,CC(C(=O)N1CCCc2c1c(=O)oc1ccc(O)cc21)N1CCc2ccccc2C1 (stereo not drawn),69% (active)
5,CCOC(=O)c1c(-c2ccc(C)s2)csc1NC(=O)c1cccs1,-3.8%
6,COc1ccc(Br)cc1C1CC(=O)N2CN(Cc3ccccc3)CSC2=C1C#N (stereo not drawn),55.7% (active)
7,Cc1cc2nc(-c3ccc(SCC(=O)Nc4nccs4)nc3)[nH]c2cc1C,-0.3%
8,Cc1cc(C)nc(NS(=O)(=O)c2ccc(Br)s2)c1,42.1%
9,CN(C)CCCNc1oc(-c2ccccc2)nc1C#N,-7.3%
10,CCNC(=S)Nc1scc(-c2ccccc2)c1C(=O)OCC,52.2% (active)
11,CC1=CC(=NOC(=O)c2cccc([N+](=O)[O-])c2)C=C(C)C1=O,19.6%
12,O=C(CCn1c(=O)sc2ccccc21)Nc1nccs1,4.8%
13,CN(CC(=O)Nc1ccc(N2CCOCC2)cc1)C(=O)C1CCCC1,9.6%
14,Cc1ccc(NC(=O)C2CCCN2C(=O)NC2CCCCC2)cc1 (stereo not drawn),7.7%
15,COc1nnc(-c2ccc(N3CCCCC3)c(NC(C)=O)c2)c2ccccc12,-9.2%
16,Oc1ccc(Cl)cc1N=Cc1sc2ccccc2c1Cl,55.5% (active)
17,O=C(c1cc2ccccc2o1)N1CCCC1,-0.3%
18,COc1ccc2[nH]c(=O)c(CN(C(=O)C3CCCO3)c3ccc(C)cc3)cc2c1 (stereo not drawn),50% (active)
19,COc1cc(C=C(c2nc3ccccc3s2)c2nc3ccccc3s2)ccc1O,34.4%
20,CCN(CC)C(=O)c1cn(CC)c(=O)c2cc(OC)c(OC)cc12,-0.2%
21,COc1ccc(/C=N/NS(=O)(=O)c2ccc(C)cc2)cc1OC(=O)c1ccc(C)cc1,-3.5%
22,COc1ccc(C(=O)N/C(=C/c2cccs2)c2nc3ccccc3[nH]2)cc1OC,3.9%
23,O=c1cc(Nc2ccc3c(c2)OCCO3)[nH]c(=O)n1-c1ccc(Cl)cc1,8%

row,SMILES,inhibition
1,O=C(O)C1Sc2[nH]c(=O)sc2C2c3ccc(O)cc3OC(=O)C12 (stereo not drawn),55.1% (active)
2,Cc1ccc(CN2CCCC(CO)(Cc3ccccc3C)C2)s1 (stereo not drawn),13%
3,CC(=O)c1c(C)nc(-c2ccccc2)nc1N,-1.3%
4,O=C(O)c1ccc(CSCc2ccco2)cc1,4.1%
5,CC(On1c(-c2ccccc2)nc2ccc(Cl)cc21)C(=O)O (stereo not drawn),-10.3%
6,C#CCNC(=O)C1=C[C@H](c2csc3ccccc23)C[C@H](OCCCCO)O1,30.3%
7,CCc1ccc2c(c1)c1nc(C)sc1n2CC(=O)OC,5.8%
8,COc1ccc(NC(C)C(=O)Nc2cc(C(F)(F)F)ccc2N2CCOCC2)c(OC)c1 (stereo not drawn),24%
9,CC(=O)Nc1ccc(/C=C(\C#N)C(=O)NC2CCCCC2)cc1,4.7%
10,CCN(C#N)c1nc(NC(C)C)nc(NC(C)(C)C)n1,5.4%
11,CCOC(=O)CC(NS(=O)(=O)c1ccc(OC)c(C)c1)c1cccc([N+](=O)[O-])c1 (stereo not drawn),12.1%
12,Fc1ccc(NCc2cccnc2)cc1,-2%
13,COC(=O)c1ccc(CSc2nnc(-c3ccc4c(c3)OCO4)n2-c2ccccc2)o1,-8.3%
14,CC(C)c1cc(Nc2cccc(O)c2)cc(C(C)C)c1O,53.6% (active)
15,CCN(CC)CCCNC1=C(Cl)C(=O)c2ccccc2C1=O,58.1% (active)
16,CC1(C)CC(=O)C(/C=N/c2ncccc2C(=O)O)=C(O)C1,-18.7%
17,CCc1n[nH]c(=S)n1/N=C/c1cc(Br)c(OC)cc1OC,-2.2%
18,CCCCOc1ccc(Nc2nc(C)cc(C)c2C#N)cc1,6.1%
19,CCn1c(COc2ccc3c(c2)OCO3)nnc1SCC(=O)O,-46.4%
20,Cc1cccc(NC(=O)CC2SC(=NC3CCCCC3)NC2=O)c1 (stereo not drawn),7.6%
21,O=C1c2ccccc2C(=O)N1c1cccc2cccnc12,-2.2%
22,COCCNc1c(-c2ccc(OC)cc2)nc2ccc(Cl)cn12,-8.6%
